Bioassay records: PubChem BioAssay, National Center for Advancing Translational Sciences (NCATS)
TDP1 cell CPT: growth inhibition of DT40 Tdp1-/-;hTDP1 cells with camptothecin (screen for TDP1 inhibitors) | AID 686979 | Potency, µM (titrated, usually from 46.2 µM), without a hit: at the top dose activity change, negative = growth inhibition, hits mostly inhibitors | chicken DT40 Tdp1-/-;hTDP1 cells + 20 nM CPT, ATP luminescence, 48 h | 420,000 tested, 12% active; note: potency is the fitted concentration of half-maximal effect; nearly all actives have a fitted effect of over 55% in size
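Cell growth measured by CellTiter-Glo luminescence after a minimum 48 h, 37 C compound exposure with 20 nM CPT in Tdp1-knockout DT40 cells stably expressing hTDP1, seeded 400/well; qHTS titration format.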
ELG1 repair inh: blocks ELG1-dependent DNA repair in HEK293T cells; 330,000 tested, 2.3% active; Potency, µM (highest dose often 46.1 µM), for inactives: at the top dose activity change, negative = inhibition, most hits filed as inhibitors; HEK293T ELG1-luciferase reporter, luminescence, 16 h; DNA damage induced by 5-fluorouridine; AID 504467; note: potency is the fitted concentration of half-maximal effect; nearly all actives have a fitted effect of over 55% in size
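HEK293T cells expressing luciferase-tagged ELG1 (2,000/well) received 5-Fluorouridine plus compound or DMSO for 16 hr at 37 °C. Luciferase was read by ONE-Glo luminescence after 30 min at room temperature.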
TDP1 cell noCPT: qHTS for Inhibitors of human tyrosyl-DNA phosphodiesterase 1 (TDP1): qHTS in cells in absence of CPT. DT40 Tdp1-/- hTDP1 cells, no CPT, ATP luminescence, 48 h. Potency, µM (highest dose often 46.2 µM), for the others: at the highest dose activity change, negative = growth inhibition, hits mostly inhibitors. 420,000 tested, 15% active. AID 686978, 2013; note: potency is the fitted concentration of half-maximal effect; nearly all actives have a fitted effect of over 55% in size
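DT40 Tdp1-/-;hTDP1 cells, no CPT (DMSO vehicle only), 400 cells/well; compounds pin-transferred; ≥48 hr, 37 °C; CellTiter-Glo 30 min RT dark, luminescence read.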
HT1080NT lethal: kills 2HG-producing HT-1080-NT fibrosarcoma cells. HT-1080-NT fibrosarcoma viability, CellTiter-Glo ATP luminescence, 48 h. Potency, µM (top dose mostly 46.1 µM), for inactives: top-dose activity, negative = less viability, hits mostly cytotoxic. 360,000 tested, 1.6% active. AID 686970;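 note: NT is the 2HG producing partner of a matched IDH1 knockdown line; potency is the fitted concentration of half-maximal effect; 0% = DMSO-treated cells and -100% = media-only wells without cells; nearly all actives have a fitted effect of over 55% in size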
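Compounds were tested in concentration-response format on HT-1080-NT cells for 48 hours at 37 degrees C. Cell viability came from CellTiter-Glo luminescence; curves were classified by r2, response magnitude and activity.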
HT1080 IDH1KD tx: HT-1080 IDH1 knockdown cell toxicity (counter line) | Potency, µM (highest dose often 46.1 µM), for inactives: at the top dose activity, negative = toxicity, actives largely listed as cytotoxic | HT-1080 IDH1 knockdown viability, ATP luminescence, 48 h | 360,000 tested, 2% active | AID 686971;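 note: potency is the fitted concentration of half-maximal effect; 0% = DMSO wells and -100% = cell-free medium wells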
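CellTiter-Glo luminescence after 48 h compound exposure at 37 degrees C of IDH1-knockdown HT-1080 cells in 5% FBS RPMI. %Activity scaled between DMSO wells and cell-free media wells, with curves fitted and assigned curve classes.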
IL-1B inflam inh: blocks inflammasome-driven IL-1 beta release; activity change, % at 57.5 µM; AID 743279; 360,000 tested, 4.7% active; THP-1 LPS/ATP IL-1B secretion, AlphaLISA, 16 h; stronger effect = lower value; in the data active = activity change below about -50%; inconclusive = mostly about -30% to -49%
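Secreted IL-1B measured by AlphaLISA bead assay after 16 h compound exposure of THP-1 cells; compounds (final up to 57.5 uM) added 1 h before LPS (250 ng/mL) and ATP (1.25 mM) stimulation; lower signal means less secretion.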
Numbers without * were called inactive; u = inconclusive; x = no result given. Hits are enriched below; roughly 19% of the tested compounds scored in any of these assays. Unless noted, calls come from the whole dose curve; as a rule, active = well fitted curve in the direction sought with a large enough effect; inconclusive = small, poorly fitted or top-dose-only effect, or another doubt; inactive = no such curve, though single readings can be large; an effect the other way counts as inactive or inconclusive. Unless noted, % is set by controls: 0 for no effect and ±100 for the full control effect.

SMILES | TDP1 cell CPT | ELG1 repair inh | TDP1 cell noCPT | HT1080NT lethal | HT1080 IDH1KD tx | IL-1B inflam inh
CNC(=O)OCc1nc(SSC(C)(C)C)n(C)c1COC(=O)NC | 2.1µM* | x | 2.1µM* | u | 18µM* | -100*
COc1cc(C2c3c([nH]c(=O)[nH]c3=O)Nc3ccc4ccccc4c32)cc(OC)c1OC (stereo unspecified) | 0% | u | -22% | u | -26% | -92*
COc1cc(=O)n2c(c1C(=O)N1CCc3ccccc3C1)CCN(Cc1ccc(CO)o1)CC2 | 12% | x | -6% | x | x | x
CC1(C)CNC(=O)c2sc(N3CCOCC3)nc2C1 | 8.2µM* | x | 21µM* | -6% | -4% | -17
Cc1cccc(C)c1OCc1cc(C(=O)N(C)Cc2cc(C3CC3)n[nH]2)no1 | u | u | u | -2% | -2% | 0
NS(=O)(=O)c1ccc(CCNC(=O)CSc2nc3c(sc(=S)n3-c3ccccc3)c(=O)[nH]2)cc1 | -9% | x | -14% | 10% | 13% | 39
COc1cc2c(cc1NC(=O)CCCCCN1C(=O)CCC1=O)oc1ccccc12 | u | 21µM* | u | -3% | -19% | u
CC(=O)N1CCN(C(=O)CNc2cc(C(F)(F)F)ccc2OCC(F)(F)F)CC1 | -6% | -3% | -12% | 1% | 9% | -57*
COc1cccc(C(=O)C(C#N)=C(SC)SC)c1 | 2.6µM* | 8% | 2.3µM* | -7% | 0% | -5
Cc1cc(S(=O)(=O)N2CCC3(CC2)OCCN3S(=O)(=O)c2cccs2)ccc1F | -24% | -6% | -29% | -6% | -12% | -10
Cc1ccc([C@@H]2[C@@H]3C(=O)N(C)C(=O)[C@@H]3[C@@H]3C(=O)Nc4ccccc4C(=O)N23)cc1 | -2% | 2% | 3% | -1% | 0% | 46
Cc1cc(C)nc(/N=C(\N)Nc2ccc(CC(=O)OC(C)C)cc2)n1 | u | -3% | 3.3µM* | -12% | -27% | -99*
O=[N+]([O-])c1cccc(-c2ccc(C(=S)N3CCN(c4ccc(F)cc4)CC3)o2)c1 | -17% | 7% | -12% | 1% | 1% | -3
COc1ccccc1CNS(=O)(=O)CCNCCc1ccccc1 | -20% | x | -9% | -2% | -3% | 13
O=C(NCCCN1CCN(c2ccccc2)CC1)c1nnc(Cc2ccc(F)cc2)o1 | u | x | 26µM* | x | x | x
CC(C)c1cc(Cn2c3ccccc3c(=O)n2C(C)Cn2cc(COc3ccccc3)nn2)on1 (stereo unspecified) | u | x | u | 8% | 1% | 0
COc1ccc2c(c1)CO[C@]21O[C@H](CCO)C[C@H](O)[C@H]1O | -2% | x | -10% | 21% | 22% | -6
COc1ccccc1P(=O)(c1ccccc1)c1ccccc1 | -21% | u | -7% | 9% | 7% | 7
CS(=O)(=O)c1ccc(NC(=O)CN2C(=O)C3CCCCC3C2=O)cc1 (stereo unspecified) | 16% | 21% | 14% | u | 11% | -9
CCCOC1(NC(=O)c2ccccc2)C(C)=CC(=O)C=C1C | 23µM* | 3% | u | 22% | 25% | 20
Cc1ccc(C)c(CNC(=O)c2ccc3c(c2)nc2n3CCCCC2)c1 | u | x | 18µM* | x | x | x
COc1ccc(OC)c(-c2nc(C(=O)NCCCN3CCOCC3)cc3c2[nH]c2ccccc23)c1 | 16µM* | -22% | 23µM* | -13% | -22% | -2
CCCS(=O)(=O)N1CC(=O)N(c2cccc(Cl)c2)C(C)(C(=O)NC2CCCCC2)C1 (stereo unspecified) | -27% | x | 1% | x | x | x
Cc1cc(C)c(NC(=S)NC(=O)c2c(Cl)c(C)nn2C)c([N+](=O)[O-])c1 | 6% | 15% | -11% | -1% | -11% | 7
COc1ccc(C)cc1Nc1n[n+](-c2ccccc2)c(-c2c(OC)ccc3ccccc23)s1 | 5.8µM* | -28% | 5.2µM* | u | u | -75*
O=C(c1ccco1)[C@@H]1[C@@H]2C(=O)N(c3ccc(F)cc3)C(=O)[C@@H]2C2c3ccccc3C=CN21 (stereo partly specified) | x | 3% | x | x | x | x
